Mtb hypoxia rep: Mtb hypoxia fluorescent reporter inhibition | M. tuberculosis hypoxia-regulated fluorescent reporter, fluorescence | hit rate 0.1% among 300,000 | fluorescence inhibition, % (no concentration beside the values); in the data active = fluorescence inhibition mostly above about 23%, no sharp cut-off; inactive = mostly below about 17%
BioA inh: blocks M. tuberculosis BioA enzyme activity; inhibition, % at 9.99 µM; AID 602481; hit rate 0.096% among 360,000; purified M. tuberculosis BioA enzyme, plate reader; in the data active = inhibition above about 40%
DUSP3 inh: blocks human VHR1 dual specificity phosphatase; inhibition, % at 13.3 µM; P51452; AID 1654; hit rate 0.52% among 290,000; recombinant VHR phosphatase, pNPP absorbance; in the data active = inhibition above about 50%
Target sequence (P51452 whole entry, looked up): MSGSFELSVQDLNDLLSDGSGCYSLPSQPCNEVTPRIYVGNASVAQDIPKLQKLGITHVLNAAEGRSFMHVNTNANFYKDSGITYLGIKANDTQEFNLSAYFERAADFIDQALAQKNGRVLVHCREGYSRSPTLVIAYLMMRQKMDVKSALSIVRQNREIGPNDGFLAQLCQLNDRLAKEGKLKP
FadD28 FP inh: blocks FadD28 binding to the bisubstrate probe; AID 588549; fluorescence polarization; inhibition, % at 12.5 µM; hit rate 0.22% among 360,000; in the data active = inhibition above about 8.5%, passing the limit was not always enough
SARS 3CLpro inh: SARS-CoV 3CLpro protease inhibition; P0C6X7; hit rate 0.14% among 290,000; inhibition, % at 6 µM; AID 1706; recombinant SARS-CoV 3CLpro, quenched FRET peptide cleavage; in the data active = inhibition above about 12%
Hits are given with their value; i = inactive; nt = no result shown; ! = not confirmed by another sample. A selection: hits, their analogues and other compounds. The true share with any hit is near 0.7%.

SMILES	Mtb hypoxia rep	BioA inh	DUSP3 inh	FadD28 FP inh	SARS 3CLpro inh
COc1cc(C(=O)N2CCCN(C)CC2)cc(OC)c1C	i	i	56.9	nt	i
COC1=C/C(=C/c2c(N)n3cc(C)sc3nc2=O)C=CC1=O	i	i	i	i	i
O=C(O)COc1ccccc1C=NNC(=O)C(=Cc1ccc2c(c1)OCO2)NC(=O)c1ccccc1	i	nt	nt	nt	nt
O=C1CN(C(=O)COC(=O)CNC(=O)c2ccc(Br)o2)c2ccccc2N1	i	nt	i	i	i
CCOC(=O)c1sc(NNC(=O)c2ccc(C)cc2)nc1C	i	i	i	i	i
Cc1nnc(SCC(=O)N(C)CC(=O)Nc2ccccc2Cl)s1	i	i	nt	i	nt
CSc1ccccc1OCc1cc(C(=O)NC2CCc3ccccc32)no1 (centres undefined)	i	i	51.3	i	i
Cc1ccc(OCC(=O)Nc2ccccc2N2CCOCC2)c(C)c1	i	i	52	i	i
COC(=O)C1=C(C(=O)OC)C2Nc3ccccc3[C@@]23CC(C(=O)OC)N(C(=O)c2cc(C)oc2C)C3=N1 (some centres undefined)	i	nt	nt	nt	nt
CCCCN(C(=O)CSc1nnc(-c2ccco2)o1)c1c(N)n(Cc2ccccc2)c(=O)[nH]c1=O	i	i	i	i	i
CC(C)(C)c1ccc2c(c1)OC(C(=O)N/N=C/c1ccc([N+](=O)[O-])o1)CO2 (centres undefined)	nt	i	57	i	i
CCOc1ccc2c(c1)C(=NN1C(=O)c3ccccc3C1=O)C(=O)N2	i	nt	nt	nt	nt
O=C(C1=CC(C2CCCCC2)CC(OCCCCO)O1)N1CCOCC1 (centres undefined)	i	nt	nt	nt	nt
CN(C)/C=C/C(=O)c1ccc([N+](=O)[O-])c(CS(=O)(=O)c2ccc(Cl)cc2)c1	i	i	i	17.6	i
O=C(O)c1ccc2c(c1)C(=O)N(c1cccc(-c3nc4ccccc4s3)c1)C2=O	nt	i	123	i	i
COC(=O)NN=Cc1cc(N=Nc2ccccc2)ccc1O	i	nt	nt	nt	nt
COc1ccc(C(=O)NCCc2ccc(Cl)cc2)cc1S(=O)(=O)N1CCCCC1C (centres undefined)	nt	i	nt	i	nt
Cc1ccc(-c2csc(NS(=O)(=O)c3cccc(F)c3)n2)o1	i	i	nt	16	nt
Nc1ccc(S(=O)(=O)Nc2nc3ccccc3o2)cc1	74.6	i	i	i	i
O=C(CN1C(=O)S/C(=C\c2ccc(O)c([N+](=O)[O-])c2)C1=O)Nc1ccc(N2CCOCC2)cc1	i	i	i	i	i
COc1ccc(C(=O)C2CCCN(C3CSCCSC3)C2)c(C)c1 (centres undefined)	i	i	i	i	i
O=C(CN1CCN(c2ccc(O)cc2)CC1)Nc1cc(S(=O)(=O)N2CCCCC2)ccc1Cl	i	nt	55.8	i	i
C=CCOC(=O)C(=O)C=Cc1coc2ccccc2c1=O	i	nt	nt	nt	nt
FC(F)(F)c1ccccc1C=Nn1c(COc2ccccc2)n[nH]c1=S	i	nt	nt	nt	nt
COc1cc(C2=NC(CO)(CO)CO2)cc(OC)c1OC	i	i	57.6	i	i
SMILES	Mtb hypoxia rep	BioA inh	DUSP3 inh	FadD28 FP inh	SARS 3CLpro inh
CN1c2ccc(-c3cccc(F)c3)cc2[C@H]2[C@H](CCN2C(=O)c2ccccc2F)[C@@H]1CO	nt	i	nt	nt	nt
Cc1cccc(OCC(=O)NCCNC(=O)c2ccncc2)c1	i	i	60	i	i
Cc1nc(N2CCN(C(=O)c3ccco3)CC2)c2oc3ccccc3c2n1	i	i	i	i	nt
COc1ccc2c(C=NNS(=O)(=O)c3ccc(C)cc3)c[nH]c2c1	i	nt	nt	nt	nt
O=C(O)C1CCCC2CN3CCc4c([nH]c5ccccc45)C3C(O)C21 (centres undefined)	i	i	55.7	i	i
CN(C)C=Nc1cc(=O)[nH]c(=O)n1Cc1ccccc1	i	nt	nt	nt	nt
COc1ccc(C2=CC3=C(Br)C(=O)C(C)(OC(=O)c4cccs4)C(=O)C3=CO2)cc1 (centres undefined)	i	i	nt	16	nt
Cc1nc2nc(SCC(=O)NCCCN3CCCCCC3)nn2c(C)c1Cc1ccccc1	i	i	i	i	i
Cc1nn(CCc2nn[nH]n2)c2nc(-c3ccc(C4CCCCC4)cc3)cc(C(F)(F)F)c12	i	nt	i	14.4	i
Cc1nc(C)c(-c2csc(Nc3ccc(N)cc3)n2)s1	i	i	57	i	i
COC(CC(O)C(C)C(O)COCc1ccccc1)OC (centres undefined)	i	nt	nt	nt	nt
COc1cc(C=C(C#N)C(=O)c2ccc(O)c(O)c2)cc(I)c1O	i	nt	nt	nt	nt
Cc1cc(O)c(C=O)c2c1C(=O)Oc1c(CO)c(O)c3c(c1O2)C(O)OC3=O (centres undefined)	nt	i	i	17.9	i
CC(C)(C)C1COC(=O)C(NC(=O)OCC2c3ccccc3-c3ccccc32)CC=CCC(CC(=O)NCCO)C(=O)N1 (centres undefined)	i	nt	nt	nt	nt
CC(C)(C)c1ccc2c(c1)OC(C(=O)NN=Cc1ccc(-c3cccc(C(=O)O)c3)o1)CO2 (centres undefined)	i	nt	nt	nt	nt
O=C(N/N=C/c1cccc(F)c1)c1c(O)c2ccccc2[nH]c1=O	nt	nt	i	i	i
O=C(O)/C=C\C(=O)Nc1ccc(N2CCN(c3ccc(Cl)cc3)CC2)cc1	nt	i	i	i	i
Cc1nc(CNS(=O)(=O)c2cccc(F)c2)cs1	i	i	i	i	i
O=C(NN=Cc1cccnc1)c1ccc(NC(=O)c2cccc(Cl)c2)cc1	i	nt	nt	nt	nt
CN1CCS/C1=C\C=C1/SC(=S)N(CC(=O)O)C1=O	47	nt	i	i	i
Cc1ccc(S(=O)(=O)c2nc(S(C)(=O)=O)sc2N2CCCCCC2)cc1	i	i	i	i	i
O=C(C1CC(c2ccc(F)cc2)=NO1)N1CCc2ccccc2C1 (centres undefined)	nt	i	i	i	i
CCOC(=O)c1nc(NNC(=O)c2ccc([N+](=O)[O-])cc2)sc1C	i	i	50.7	i	i
COc1ccc(C2=CC3=C(Br)C(=O)C(C)(OC(=O)c4ccco4)C(=O)C3=CO2)cc1 (centres undefined)	nt	i	i	10	nt
O=C(Nc1ccc(-n2cnnn2)cc1)C1CCCCC1	i	nt	51.6	i	i
SMILES	Mtb hypoxia rep	BioA inh	DUSP3 inh	FadD28 FP inh	SARS 3CLpro inh
COC(=O)NC1CC2C3CCC4CC(OC)CC[C@]4(C)C3CC[C@]12C (some centres undefined)	i	nt	nt	nt	nt
NC(=O)N/N=C/c1coc2ccc3ccccc3c2c1=O	nt	nt	i	i	i
Cc1nc(N)sc1-c1csc(Nc2cccc(C(=O)O)c2)n1	i	i	i	23	i
COC(=O)NN=Cc1sc(N2CCCCC2)nc1-c1cccs1	i	nt	nt	nt	nt
CCN1CCN(Cc2ccc(NC(=O)c3cc(NC(=O)C(=O)c4c[nH]c5ccccc45)cc(OC)c3)cc2C(F)(F)F)CC1	i	i	i	66!	nt
Cc1cc(/C=C2\C(=O)NC(=O)N(Cc3ccccc3Cl)C2=O)c(C)n1-c1ccc(C(=O)O)cc1	i	nt	i	i	i
COc1ccc(CCNC(=O)c2c(O)c3ccccc3[nH]c2=O)cc1	i	i	58.2	i	i
Cc1cccc(NC(=O)CN2C(=O)N/C(=C/c3cc(C)n(-c4cccnc4)c3C)C2=O)c1	i	nt	i	28	i
CC(C)(C)C(=O)C=c1sc(=Cc2ccc(-c3ccc([N+](=O)[O-])cc3)o2)c(=O)n1CC(=O)NC(N)=O	i	nt	nt	nt	nt
O=C1C2ON(c3ccccc3)C(c3ccccn3)C2C(=O)N1c1ccc(Br)cc1 (centres undefined)	i	i	i	13.2	i
CCN(CC)c1ccc(/C=C(\C#N)C(=O)c2ccc(Br)cc2)cc1	i	nt	i	28	i
